Measured values: PubChem BioAssay (NCI)
Compounds without any hit were thinned out: in the full panel of roughly 83,000, 20% have a hit.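 Each cell line was grown in a 96-well plate and treated with one concentration of compound for 48 hours. Values below 10 were considered active.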 Unmarked numbers belong to inactive results. Active and inactive are the calls of the source.

System: NCI-H23 lung
Experiment: NCI-60 one-dose screen, 48 h (100 = growth as untreated, 0 = no growth, -100 = all killed)
Conditions: 10 µM unless noted

Compound	growth
COC(=O)C1(CC(C)=O)NC(=S)NC(=O)C1C#N (centres undefined)	99.5%
O=Cc1ccc(Cl)c(Cl)c1	99.1%
CC(=O)c1cc(O)ccc1O	92.9%
Nc1c(Br)cc(O)c2c1C(=O)c1ccccc1C2=O	32.8%
O=C1CSc2ccccc2N1	99.8%
NC(=S)N/N=C/c1ccc(OC(=O)COc2ccccc2)cn1	28.2%
CCOc1ccc2c(c1)c(C)cc(C)[n+]2CC	43.5%
CC1=CC(=Nc2ccc(N(C)C)cc2)C=C(C)C1=O	66.2%
COc1cc(CC#N)c([N+](=O)[O-])cc1OC	96%
CCC12OC(COc3ccccc3)CN1CCN2c1ccccc1 (centres undefined)	98.2% [100 µM]
C=CCOc1ccc(Cl)cc1Cl	111%
CCc1ccccc1C(=O)N(CC)CC	103%
Cc1ccc(S(=O)(=O)Oc2ccc3sc4c(CO)ccc(NCCN(C)C)c4c(=O)c3c2)cc1	-79.5% [100 µM] (active)
CCOC(=O)c1cc(C)[nH]c(=O)c1C#N	97.5%
CCN(CC)CCOC(=O)Nc1c(C(C)C)cccc1C(C)C	109%
N#CCCN1C(=O)CCC1C(=O)O (centres undefined)	109%
NNc1ncccn1	98.4%
Cc1cc(=O)n(Nc2ccccc2)c(O)c1C#N	97.4%
CC(=O)N(C)N=Nc1ccc(C)cc1	95%

Compound	growth
OCC1OC(n2ccc3c2ncn2ncnc32)C(O)C1O (centres undefined)	35.8%
CC(C)(C)[Si](C)(C)OCC1OC(n2cnc3c(N)ncnc32)CC1OS(C)(=O)=O (centres undefined)	106%
c1ccc(Oc2c3ccccc3nc3ccccc23)cc1	8.18% (active)
CN(C)c1ccc2c(N(C)C)cc(N(C)C)nc2c1	97.5%
CC(C)N(CCCC#N)C(C)C	104%
COc1ccc(-c2csc(NC(=O)Nc3nc(-c4ccc(OC)cc4)cs3)n2)cc1	66.8%
CCOC(OCC)C(=O)c1ccccc1	127%
CC1CC(C)S(=O)(=O)C1 (centres undefined)	106%
Clc1cccc(Cl)c1C1CSc2ccccc2N=C1c1ccccc1 (centres undefined)	75.6%
CCOc1ccc(C(=O)O)cc1	97.6%
CCN(CC)CCCC(C)NC(=S)N/N=C(\C)c1ccccn1 (centres undefined)	73.1%
C[n+]1cc2cc3c(cc2c2ccccc21)OCO3	42.7%
Cc1cccc2ccccc12	104%
Cn1c2ccccc2c2nnc(NCCCCO)nc21	84.3%
Cc1nc(C)c(C(=O)O)cc1C(=O)O	101%
C/C(=N\Nc1ccc([N+](=O)[O-])cc1[N+](=O)[O-])c1ccc(Br)cc1	103%
CC(=O)OC/C(C)=C\CC(C)COC(C)=O (centres undefined)	112%
CCOc1ccccc1NC(=O)CCl	71.4%

System: NCI-H226 lung
Experiment: as above
Conditions: 10 µM unless noted

Compound	growth
COC(=O)C1(CC(C)=O)NC(=S)NC(=O)C1C#N (centres undefined)	108%
O=Cc1ccc(Cl)c(Cl)c1	98.1%
CC(=O)c1cc(O)ccc1O	98%
Nc1c(Br)cc(O)c2c1C(=O)c1ccccc1C2=O	108%
O=C1CSc2ccccc2N1	111%
NC(=S)N/N=C/c1ccc(OC(=O)COc2ccccc2)cn1	92%
CCOc1ccc2c(c1)c(C)cc(C)[n+]2CC	82.8%
CC1=CC(=Nc2ccc(N(C)C)cc2)C=C(C)C1=O	83.5%
COc1cc(CC#N)c([N+](=O)[O-])cc1OC	105%
CCC12OC(COc3ccccc3)CN1CCN2c1ccccc1 (centres undefined)	93.8% [100 µM]
C=CCOc1ccc(Cl)cc1Cl	104%
CCc1ccccc1C(=O)N(CC)CC	95.4%
Cc1ccc(S(=O)(=O)Oc2ccc3sc4c(CO)ccc(NCCN(C)C)c4c(=O)c3c2)cc1	-42.2% [100 µM] (active)
CCOC(=O)c1cc(C)[nH]c(=O)c1C#N	101%
CCN(CC)CCOC(=O)Nc1c(C(C)C)cccc1C(C)C	104%
N#CCCN1C(=O)CCC1C(=O)O (centres undefined)	113%
NNc1ncccn1	109%
Cc1cc(=O)n(Nc2ccccc2)c(O)c1C#N	94%
CC(=O)N(C)N=Nc1ccc(C)cc1	97.7%

Compound	growth
OCC1OC(n2ccc3c2ncn2ncnc32)C(O)C1O (centres undefined)	25.1%
CC(C)(C)[Si](C)(C)OCC1OC(n2cnc3c(N)ncnc32)CC1OS(C)(=O)=O (centres undefined)	101%
c1ccc(Oc2c3ccccc3nc3ccccc23)cc1	47.9%
CN(C)c1ccc2c(N(C)C)cc(N(C)C)nc2c1	83.2%
CC(C)N(CCCC#N)C(C)C	114%
COc1ccc(-c2csc(NC(=O)Nc3nc(-c4ccc(OC)cc4)cs3)n2)cc1	70.6%
CCOC(OCC)C(=O)c1ccccc1	98.9%
CC1CC(C)S(=O)(=O)C1 (centres undefined)	105%
Clc1cccc(Cl)c1C1CSc2ccccc2N=C1c1ccccc1 (centres undefined)	82.7%
CCOc1ccc(C(=O)O)cc1	91.9%
CCN(CC)CCCC(C)NC(=S)N/N=C(\C)c1ccccn1 (centres undefined)	33.2%
C[n+]1cc2cc3c(cc2c2ccccc21)OCO3	55.3%
Cc1cccc2ccccc12	97%
Cn1c2ccccc2c2nnc(NCCCCO)nc21	83.9%
Cc1nc(C)c(C(=O)O)cc1C(=O)O	110%
C/C(=N\Nc1ccc([N+](=O)[O-])cc1[N+](=O)[O-])c1ccc(Br)cc1	96.6%
CC(=O)OC/C(C)=C\CC(C)COC(C)=O (centres undefined)	103%
CCOc1ccccc1NC(=O)CCl	86.3%
